Screening results (PubChem)
This excerpt belongs to a sample that is enriched for hits.
LmPK inhibitor: LmPK (Leishmania mexicana) enzyme inhibition; Potency, µM (top dose mostly 57.5 µM), without a hit: at the highest dose activity change, negative = inhibition, most hits filed as inhibitors; Q27686; purified LmPK, Kinase-Glo ATP luminescence, 1 h; AID 1721; hit rate 0.37% among 290,000; active means well fitted curve in the direction sought with a large enough effect; inconclusive means small, poorly fitted or top-dose-only effect, or another doubt; inactive means no such curve, though single readings can be large; an effect the other way counts as inactive or inconclusive; further: potency means the concentration at half of the fitted maximal effect; on the % scale 0 is the no-effect control and ±100 the full control effect
Target sequence (Q27686 whole entry, looked up): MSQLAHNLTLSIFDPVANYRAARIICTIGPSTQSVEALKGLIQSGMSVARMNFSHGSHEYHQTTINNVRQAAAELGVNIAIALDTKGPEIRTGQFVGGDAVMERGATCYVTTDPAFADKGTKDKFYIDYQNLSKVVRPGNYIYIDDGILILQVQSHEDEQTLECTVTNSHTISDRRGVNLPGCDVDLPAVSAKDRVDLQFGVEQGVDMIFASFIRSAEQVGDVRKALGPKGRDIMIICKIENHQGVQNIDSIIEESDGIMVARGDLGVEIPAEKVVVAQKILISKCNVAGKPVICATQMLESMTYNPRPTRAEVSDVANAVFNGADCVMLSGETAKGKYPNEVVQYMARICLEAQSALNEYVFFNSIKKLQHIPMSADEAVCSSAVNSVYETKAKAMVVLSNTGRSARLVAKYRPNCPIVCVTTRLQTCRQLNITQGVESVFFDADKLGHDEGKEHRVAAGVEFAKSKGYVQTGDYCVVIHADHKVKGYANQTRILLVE
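qHTS format; LmPK 0.1 nM; substrates PEP 0.5 mM and ADP 0.1 mM. One-hour room-temperature incubation, then coupled luciferase luminescence; 0.5 nM enzyme wells mark activation.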
CHX counter: affects cycloheximide protein synthesis inhibition readout, counter-screen. cell reporter, cycloheximide protein synthesis inhibition counterscreen. max response, %. hit rate 12% among 300,000. AID 2314; in the data active means max response mostly above about 13%, no sharp cut-off; inactive means mostly below about 14%; further: read at 38.3 µM for the half of the compounds with a filed dose; 0% is about no effect
SARS PLpro yeast: blocks SARS-CoV papain-like protease in a yeast assay; Potency, µM (highest dose often 32.9 µM), for inactives: at the top dose activity, positive = growth rescue, hits mostly activators; hit rate 0.19% among 330,000; AID 485353; S. cerevisiae expressing SARS-CoV PLpro, growth rescue; further: potency means the concentration at half of the fitted maximal effect; 0% is about no effect; nearly all actives have a fitted effect of over 55% in size
NS1 function inh: blocks influenza NS1 protein function; hit rate 0.4% among 270,000; Potency, µM (titrated, usually from 46.1 µM), for the others: at the top dose activity, positive = more growth; further: potency means the concentration at half of the fitted maximal effect; actives are rising curves; nearly all actives have a fitted effect of over 50% in size
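S. cerevisiae expressing influenza A NS1, grown in glucose, washed, then diluted 1:100 into pH 6.0 -URA galactose medium with 23 nl compound. Growth recovery read as OD600; NS1-free strain serves as control.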
Shiga toxin inh: inhibitors of Shiga toxin in Vero cells | hit rate 9.2% among 290,000 | AID 2315 | Vero cells, Shiga toxin protein synthesis inhibition reporter | inhibition, % at 38.7 µM; in the data active means inhibition mostly above about 28%, no sharp cut-off; inactive means mostly below about 43%; further: 0% is about no effect
Tb PYK inh: blocks Trypanosoma brucei pyruvate kinase; TbPYK enzyme, Kinase-Glo Plus ATP luminescence, 45 min; Potency, µM (doses to about 76.8 µM), for the others: at the highest dose activity, negative = inhibition, actives largely listed as inhibitors; hit rate 0.12% among 410,000; AID 624173; active means well fitted curve in the direction sought with a large enough effect; inconclusive means small, poorly fitted or top-dose-only effect, or another doubt; inactive means no such curve, though single readings can be large; an effect the other way counts as inactive or inconclusive; further: potency means the concentration at half of the fitted maximal effect; on the % scale 0 is the no-effect control and ±100 the full control effect; nearly all actives have a fitted effect of over 50% in size
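Screened from lowest to highest concentration, compounds were pinned into TbPYK/substrate mixtures, and ADP (130 uM final) was added. Plates sat at room temperature for 45 min prior to Kinase-Glo Plus detection by luminescence.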
Starred values were filed as active, the others as inactive; ? = inconclusive; . = no result shown; + = active, no number; [ ] = another dose, or the depositor's remark. Unless noted, the call rests on the fitted dose curve.

SMILES	LmPK inhibitor	CHX counter	SARS PLpro yeast	NS1 function inh	Shiga toxin inh	Tb PYK inh
CCOc1ccc(NC(=O)N2CCC(c3ccc(C)cc3)C2)cc1 (configuration not stated)	5%	18*	0%	-11%	30	-2%
CCCCC(=O)Nc1cccc(-c2csc(-c3ccccc3)n2)c1	2%	12	-19%	-2%	61*	-5%
O=C1N=C(N2CCCCC2)S/C1=C\c1ccccc1F	-3%	22*	-18%	-38%	61*	-4%
O=C(C1CC1)N1CCc2cc(Br)cc(S(=O)(=O)N3CCN(c4cccc(C(F)(F)F)c4)CC3)c21	.	.	.	.	.	-5%
NC(N)=NCCC[C@H](NC(=O)[C@H](Cc1ccccc1)NC(=O)[C@@H]1CCCN1C(=O)[C@H](CO)NC(=O)[C@H](Cc1ccccc1)NC(=O)CNC(=O)[C@@H]1CCCN1C(=O)[C@@H]1CCCN1C(=O)[C@@H](N)CCCN=C(N)N)C(=O)O	.	-5	.	.	-6	.
O=C(c1nnc(-c2ccccc2)o1)C1CC1	-22%	37*	2%	.	97*	2%
Cc1ccc(-c2cnn(-c3ccccc3)c2N)cc1	?	32*	-4%	-3%	41*	?
Cc1cc(Nc2ccccc2)n(-c2nc3ccccc3[nH]2)n1	1%	1	-20%	-116%	11	-5%
CCc1cccc(NC(=O)c2ccc(CN3C(=O)C(C)=C(c4ccc(OC)cc4)S3(=O)=O)cc2)c1	.	.	.	.	.	1%
Cc1nn(-c2ccccc2)c(Cl)c1C(=O)Nc1ccc(N2CCOCC2)cc1	2%	-3	0%	-4%	-6	3%
Cn1cnnc1SCC(=O)c1ccc2c(c1)CCCC2	-2%	32*	-1%	-49%	69*	-5%
CCOc1ccc(C(=O)Nc2ccc(-c3nc4ccccc4s3)c(C)c2)cc1OCC	.	.	.	.	.	4%
Cc1cccc(OCCSc2ncnc3nc[nH]c23)c1	-3%	15*	-18%	-2%	21	-2%
O=C(O)c1cc(N=Nc2c(O)ccc3ccccc23)cc(C(=O)O)c1	?	8	0%	5%	-1	13µM*
CCOC(=O)c1cccc(NC(=O)c2cc(C)nc3c2c(C)nn3-c2ccc(C)cc2)c1	.	.	.	.	.	2%
O=C(NCC(c1cccnc1)N1CCc2ccccc2C1)c1ccc(F)c(F)c1 (configuration not stated)	.	.	.	.	.	-8%
COc1ccccc1NC(=O)Cn1c(SCC(=O)NCc2ccccc2)nc2ccccc21	.	.	.	.	.	0%
CSc1nc2ccc(NC(=O)c3cccs3)cc2s1	.	.	-3%	.	.	-1%
CCC(CC)c1nnc(NC(=O)C2CCCO2)s1 (configuration not stated)	-3%	19*	1%	.	17	1%
CCOc1ccc(NC(=O)CSc2ncn[nH]2)cc1	-13%	18*	-9%	16%	11	-2%
Cc1ccc(NC(=O)CSCC(=O)NCc2ccco2)cc1	.	.	-2%	.	.	-7%
COc1ccc(C2C(O)C(c3c[nH]c4ccccc34)=NN2C(=O)CCl)cc1 (configuration not stated)	2%	8	4%	19%	-6	-7%
COc1ccc(-n2c(=O)c3c(c4cc(OC)ccc4n3C)n(Cc3ccc(F)cc3Cl)c2=O)cc1	.	.	.	.	.	7%
CN=C1NN=C(c2cc(C)n(-c3ccc(Cl)cc3)c2C)CS1	0%	59*	4%	.	136*	-10%
COc1ccc(-c2nnn(CC(=O)c3ccc4c(c3)OCCO4)n2)cc1OC	4%	16*	-8%	-9%	36	1%
Cc1sc2nc3ccc(N4CCCCC4)nn3c(=O)c2c1C	-4%	30*	-10%	-4%	68*	-20%
C/C(CCc1ccc2c(c1)OCO2)=N\NC(=O)c1ccccc1	0%	36*	0%	6%	76*	1%
O=C(O)/C=C/c1ccccc1[N+](=O)[O-]	-2%	-1	1%	4%	-4	0%
Nc1nonc1C(=O)N/N=C/c1ccncc1	-23%	14	-4%	.	25	2%
